# Laboratory results from PMC7862700, “An all-to-all approach to the identification of sequence-specific readers for epigenetic DNA modifications on cytosine”.
# Tests used:
# Experiment in all cases: DAPPL (digital affinity profiling via proximity ligation, sequencing); 10 mM Tris-HCl pH 7.5, 50 mM NaCl, 1 mM DTT, 4% glycerol, room temperature, 30 min; GST-TFs on glutathione beads, 16-mer random dsDNA library, 0.1% formaldehyde crosslink after washing; high values mean tight binding
# [1] = biological target: T1, FLI1 (Homo sapiens, UniProt Q01543 1-452); conditions: protein: recombinant; tags: N-terminal GST; dsDNA, one strand shown
# T1 sequence: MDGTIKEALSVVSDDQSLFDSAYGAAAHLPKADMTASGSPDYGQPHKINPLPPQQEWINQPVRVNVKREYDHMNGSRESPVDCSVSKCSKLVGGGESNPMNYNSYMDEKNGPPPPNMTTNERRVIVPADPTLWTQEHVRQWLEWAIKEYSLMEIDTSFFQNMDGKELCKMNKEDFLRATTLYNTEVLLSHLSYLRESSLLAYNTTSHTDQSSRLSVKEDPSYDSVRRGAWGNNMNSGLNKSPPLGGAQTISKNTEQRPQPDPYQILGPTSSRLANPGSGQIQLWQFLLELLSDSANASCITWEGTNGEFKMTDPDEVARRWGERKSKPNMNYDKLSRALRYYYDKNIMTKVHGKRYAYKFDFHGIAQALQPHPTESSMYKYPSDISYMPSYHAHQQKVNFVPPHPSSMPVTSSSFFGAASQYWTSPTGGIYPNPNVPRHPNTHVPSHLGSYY
# Summary of the method: (§1)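 Human transcription factors carrying a GST fusion were produced in yeast, bound to glutathione beads, tagged with DNA barcodes and pooled together with a tag-only sample. Each pool was held with 200 nmole of a random double-stranded 16-mer DNA library in Tris/NaCl/DTT/glycerol buffer for 30 min at room temperature, then washed, crosslinked in 0.1% formaldehyde, proximity-ligated with BsaI/T4 ligase (1 h, 37 °C), PCR-amplified and sequenced on an Illumina NextSeq500. Binding signal is the read frequency of each hexamer for a given factor divided by its frequency in the tag-only sample.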
# [2] = biological target: T2, ELK1 (Homo sapiens, UniProt P19419 1-428); conditions: protein: recombinant; tags: N-terminal GST; dsDNA, one strand shown
# T2 sequence: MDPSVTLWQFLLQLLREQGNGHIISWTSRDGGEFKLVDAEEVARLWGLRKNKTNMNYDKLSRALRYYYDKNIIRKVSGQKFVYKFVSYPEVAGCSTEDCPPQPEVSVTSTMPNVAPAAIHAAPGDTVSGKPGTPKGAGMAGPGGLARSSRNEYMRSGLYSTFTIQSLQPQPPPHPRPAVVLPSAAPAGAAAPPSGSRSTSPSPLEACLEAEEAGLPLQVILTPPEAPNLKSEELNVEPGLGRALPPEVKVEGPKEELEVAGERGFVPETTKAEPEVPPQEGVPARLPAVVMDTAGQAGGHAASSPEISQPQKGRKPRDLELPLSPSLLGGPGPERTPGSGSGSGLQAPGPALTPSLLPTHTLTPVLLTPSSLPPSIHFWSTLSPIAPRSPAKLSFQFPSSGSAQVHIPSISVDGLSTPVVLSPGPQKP
# Summary of the method: as §1
# [3] = biological target: T3, GABPA (Homo sapiens, UniProt Q06546 1-454); conditions: protein: recombinant; tags: N-terminal GST; dsDNA, one strand shown
# T3 sequence: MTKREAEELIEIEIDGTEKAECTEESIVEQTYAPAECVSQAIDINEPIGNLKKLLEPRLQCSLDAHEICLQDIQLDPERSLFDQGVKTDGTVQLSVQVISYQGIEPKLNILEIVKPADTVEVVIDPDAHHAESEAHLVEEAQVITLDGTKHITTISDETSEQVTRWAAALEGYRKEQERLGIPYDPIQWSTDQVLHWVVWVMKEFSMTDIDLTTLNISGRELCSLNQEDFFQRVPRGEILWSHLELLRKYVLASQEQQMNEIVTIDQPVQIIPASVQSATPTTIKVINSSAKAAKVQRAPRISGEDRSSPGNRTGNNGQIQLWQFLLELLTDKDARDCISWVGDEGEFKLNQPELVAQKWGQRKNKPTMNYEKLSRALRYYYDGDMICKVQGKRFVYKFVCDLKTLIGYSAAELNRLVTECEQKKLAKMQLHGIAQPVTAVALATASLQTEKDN
# Summary of the method: as §1
# [4] = biological target: T4, ERG (Homo sapiens, UniProt P11308 1-479); conditions: protein: recombinant; tags: N-terminal GST; dsDNA, one strand shown
# T4 sequence: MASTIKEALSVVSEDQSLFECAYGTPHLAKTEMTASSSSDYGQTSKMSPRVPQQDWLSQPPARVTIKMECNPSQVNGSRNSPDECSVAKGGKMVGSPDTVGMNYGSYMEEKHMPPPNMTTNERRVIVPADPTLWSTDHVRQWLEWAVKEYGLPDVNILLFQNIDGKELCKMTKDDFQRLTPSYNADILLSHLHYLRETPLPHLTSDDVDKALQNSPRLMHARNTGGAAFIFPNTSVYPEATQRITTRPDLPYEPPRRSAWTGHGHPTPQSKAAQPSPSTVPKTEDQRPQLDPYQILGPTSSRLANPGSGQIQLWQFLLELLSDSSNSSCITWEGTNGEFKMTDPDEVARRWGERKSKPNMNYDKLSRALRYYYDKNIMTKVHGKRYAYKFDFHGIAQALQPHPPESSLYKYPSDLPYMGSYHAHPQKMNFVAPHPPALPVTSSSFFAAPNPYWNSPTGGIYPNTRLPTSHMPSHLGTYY
# Summary of the method: as §1
# [5] = biological target: ELF1 (Homo sapiens, UniProt P32519 1-619); conditions: protein: recombinant; tags: N-terminal GST; dsDNA, one strand shown
# Chain of ELF1 (P32519 whole entry): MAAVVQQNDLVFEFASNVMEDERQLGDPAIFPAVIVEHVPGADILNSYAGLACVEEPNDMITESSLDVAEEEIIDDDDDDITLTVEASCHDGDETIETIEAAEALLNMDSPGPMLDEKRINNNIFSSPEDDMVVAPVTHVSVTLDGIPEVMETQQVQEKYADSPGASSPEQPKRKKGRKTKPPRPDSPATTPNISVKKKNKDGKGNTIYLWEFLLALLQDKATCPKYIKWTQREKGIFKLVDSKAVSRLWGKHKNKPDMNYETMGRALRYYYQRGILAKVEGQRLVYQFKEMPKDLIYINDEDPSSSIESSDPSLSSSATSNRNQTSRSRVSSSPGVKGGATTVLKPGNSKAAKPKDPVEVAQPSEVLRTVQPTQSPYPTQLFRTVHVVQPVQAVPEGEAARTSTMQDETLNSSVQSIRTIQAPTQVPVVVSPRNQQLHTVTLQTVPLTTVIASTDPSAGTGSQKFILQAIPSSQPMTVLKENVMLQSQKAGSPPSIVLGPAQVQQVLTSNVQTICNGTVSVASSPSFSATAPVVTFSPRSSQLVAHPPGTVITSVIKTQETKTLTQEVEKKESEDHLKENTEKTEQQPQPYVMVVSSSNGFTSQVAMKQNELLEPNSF
# Summary of the method: as §1
# [6] = biological target: T5, EHF (Homo sapiens, UniProt Q9NZC4 1-300); conditions: protein: recombinant; tags: N-terminal GST; dsDNA, one strand shown
# T5 sequence: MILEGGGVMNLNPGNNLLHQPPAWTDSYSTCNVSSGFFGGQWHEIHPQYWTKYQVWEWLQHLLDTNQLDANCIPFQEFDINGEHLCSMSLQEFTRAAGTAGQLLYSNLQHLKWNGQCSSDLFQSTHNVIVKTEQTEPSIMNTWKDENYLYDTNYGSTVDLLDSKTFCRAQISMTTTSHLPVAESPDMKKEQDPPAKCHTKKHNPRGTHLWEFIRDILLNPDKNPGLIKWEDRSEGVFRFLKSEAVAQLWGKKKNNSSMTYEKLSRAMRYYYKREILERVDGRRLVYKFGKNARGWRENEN
# Summary of the method: as §1
# [7] = biological target: SPI1 (Homo sapiens, UniProt P17947 1-270); conditions: protein: recombinant; tags: N-terminal GST; dsDNA, one strand shown
# Summary of the method: as §1
# [8] = biological target: SPIB (Homo sapiens, UniProt Q01892 1-262); conditions: protein: recombinant; tags: N-terminal GST; dsDNA, one strand shown
# Chain of SPIB (Q01892 whole entry): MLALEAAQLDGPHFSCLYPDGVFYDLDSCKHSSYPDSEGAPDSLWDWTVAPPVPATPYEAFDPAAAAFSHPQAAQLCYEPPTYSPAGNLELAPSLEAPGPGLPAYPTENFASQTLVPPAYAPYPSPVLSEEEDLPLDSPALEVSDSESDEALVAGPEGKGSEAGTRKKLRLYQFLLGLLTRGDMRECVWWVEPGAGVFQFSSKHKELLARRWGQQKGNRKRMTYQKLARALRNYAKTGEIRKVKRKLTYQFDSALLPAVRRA
# Summary of the method: as §1
# [9] = biological target: T6, ELK3 (Homo sapiens, UniProt P41970 1-407); conditions: protein: recombinant; tags: N-terminal GST; dsDNA, one strand shown
# T6 sequence: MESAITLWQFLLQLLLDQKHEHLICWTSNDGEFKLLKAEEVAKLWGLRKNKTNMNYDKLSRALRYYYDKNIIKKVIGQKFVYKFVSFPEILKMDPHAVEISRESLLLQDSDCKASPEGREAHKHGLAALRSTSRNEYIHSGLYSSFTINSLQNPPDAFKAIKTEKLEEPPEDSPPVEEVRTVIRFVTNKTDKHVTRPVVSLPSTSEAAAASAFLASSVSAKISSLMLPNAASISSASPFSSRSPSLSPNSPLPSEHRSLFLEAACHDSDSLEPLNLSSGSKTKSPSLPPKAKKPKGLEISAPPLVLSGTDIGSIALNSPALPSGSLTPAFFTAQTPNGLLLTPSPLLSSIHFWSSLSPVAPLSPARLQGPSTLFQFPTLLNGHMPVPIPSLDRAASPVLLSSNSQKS
# Summary of the method: as §1
# [10] = biological target: T7, FEV (Homo sapiens, UniProt Q99581 1-238); conditions: protein: recombinant; tags: N-terminal GST; dsDNA, one strand shown
# T7 sequence: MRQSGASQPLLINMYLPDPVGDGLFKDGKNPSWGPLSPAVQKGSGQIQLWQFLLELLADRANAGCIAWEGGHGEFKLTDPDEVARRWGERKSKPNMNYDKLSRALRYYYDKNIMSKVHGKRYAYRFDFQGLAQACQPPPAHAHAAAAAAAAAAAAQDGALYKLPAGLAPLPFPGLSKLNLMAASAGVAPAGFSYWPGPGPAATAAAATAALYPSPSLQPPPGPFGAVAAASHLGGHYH
# Summary of the method: as §1
# [11] = biological target: ETV5 (Homo sapiens, UniProt P41161 1-510); conditions: protein: recombinant; tags: N-terminal GST; dsDNA, one strand shown
# Chain of ETV5 (P41161 whole entry): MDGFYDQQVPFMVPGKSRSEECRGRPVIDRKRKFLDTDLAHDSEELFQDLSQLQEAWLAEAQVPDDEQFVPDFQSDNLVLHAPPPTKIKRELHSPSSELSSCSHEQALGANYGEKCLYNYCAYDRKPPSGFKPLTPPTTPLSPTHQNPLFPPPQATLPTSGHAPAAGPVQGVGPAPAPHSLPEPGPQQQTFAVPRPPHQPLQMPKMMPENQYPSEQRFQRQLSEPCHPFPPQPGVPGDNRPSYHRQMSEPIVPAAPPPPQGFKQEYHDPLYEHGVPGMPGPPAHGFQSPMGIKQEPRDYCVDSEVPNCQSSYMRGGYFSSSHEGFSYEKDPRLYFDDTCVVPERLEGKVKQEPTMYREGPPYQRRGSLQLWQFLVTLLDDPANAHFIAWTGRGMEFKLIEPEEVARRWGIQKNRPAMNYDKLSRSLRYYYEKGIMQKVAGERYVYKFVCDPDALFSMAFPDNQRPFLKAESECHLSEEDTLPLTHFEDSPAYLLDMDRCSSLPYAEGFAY
# Summary of the method: as §1
# [12] = biological target: HSF1 (Homo sapiens, UniProt Q00613 1-529); conditions: protein: recombinant; tags: N-terminal GST; chain copies: 3; dsDNA, one strand shown
# Chain of HSF1 (Q00613 whole entry): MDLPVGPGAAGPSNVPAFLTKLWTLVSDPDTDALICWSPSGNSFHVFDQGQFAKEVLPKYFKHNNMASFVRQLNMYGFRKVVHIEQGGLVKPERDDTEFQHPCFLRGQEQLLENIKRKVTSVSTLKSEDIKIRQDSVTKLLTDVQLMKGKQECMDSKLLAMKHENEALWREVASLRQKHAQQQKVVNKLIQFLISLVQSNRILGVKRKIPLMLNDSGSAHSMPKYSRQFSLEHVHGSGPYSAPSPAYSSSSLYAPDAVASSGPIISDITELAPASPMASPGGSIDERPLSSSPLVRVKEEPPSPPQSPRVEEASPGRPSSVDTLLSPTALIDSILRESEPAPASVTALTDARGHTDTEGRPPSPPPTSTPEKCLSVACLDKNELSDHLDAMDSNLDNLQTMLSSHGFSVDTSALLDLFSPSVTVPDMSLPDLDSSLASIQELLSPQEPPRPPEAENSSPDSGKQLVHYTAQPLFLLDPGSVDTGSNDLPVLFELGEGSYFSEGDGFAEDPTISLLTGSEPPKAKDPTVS
# Summary of the method: as §1
# [13] = biological target: T8, SPIC (Homo sapiens, UniProt Q8N5J4 1-248); conditions: protein: recombinant; tags: N-terminal GST; dsDNA, one strand shown
# T8 sequence: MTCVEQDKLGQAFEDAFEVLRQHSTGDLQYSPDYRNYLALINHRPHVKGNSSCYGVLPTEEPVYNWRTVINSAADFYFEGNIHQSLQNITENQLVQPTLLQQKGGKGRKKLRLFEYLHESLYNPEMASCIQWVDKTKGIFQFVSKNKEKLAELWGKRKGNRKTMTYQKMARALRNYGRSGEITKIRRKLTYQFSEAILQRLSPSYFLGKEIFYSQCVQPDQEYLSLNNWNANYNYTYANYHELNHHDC
# Summary of the method: as §1
# [14] = biological target: ELF4 (Homo sapiens, UniProt Q99607 1-663); conditions: protein: recombinant; tags: N-terminal GST; dsDNA, one strand shown
# Chain of ELF4 (Q99607 whole entry): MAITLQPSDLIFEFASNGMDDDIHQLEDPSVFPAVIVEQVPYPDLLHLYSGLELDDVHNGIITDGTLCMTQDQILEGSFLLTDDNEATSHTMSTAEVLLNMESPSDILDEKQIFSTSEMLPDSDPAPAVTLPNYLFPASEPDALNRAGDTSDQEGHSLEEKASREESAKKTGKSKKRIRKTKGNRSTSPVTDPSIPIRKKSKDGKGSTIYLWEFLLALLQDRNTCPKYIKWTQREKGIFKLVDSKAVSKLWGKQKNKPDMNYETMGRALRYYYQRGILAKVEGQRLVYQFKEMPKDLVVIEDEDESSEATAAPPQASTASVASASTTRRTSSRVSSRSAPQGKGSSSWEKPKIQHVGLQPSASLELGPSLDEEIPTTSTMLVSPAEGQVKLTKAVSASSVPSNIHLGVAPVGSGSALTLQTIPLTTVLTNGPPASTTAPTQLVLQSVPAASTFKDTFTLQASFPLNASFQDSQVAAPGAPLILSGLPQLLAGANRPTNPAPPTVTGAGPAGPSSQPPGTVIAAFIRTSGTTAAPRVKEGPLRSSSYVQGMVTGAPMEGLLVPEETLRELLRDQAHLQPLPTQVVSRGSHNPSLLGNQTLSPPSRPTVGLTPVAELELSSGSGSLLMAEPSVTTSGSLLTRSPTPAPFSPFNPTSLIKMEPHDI
# Summary of the method: as §1
# [15] = biological target: T9, ELK4 (Homo sapiens, UniProt P28324-2 1-405); conditions: protein: recombinant; tags: N-terminal GST; dsDNA, one strand shown
# T9 sequence: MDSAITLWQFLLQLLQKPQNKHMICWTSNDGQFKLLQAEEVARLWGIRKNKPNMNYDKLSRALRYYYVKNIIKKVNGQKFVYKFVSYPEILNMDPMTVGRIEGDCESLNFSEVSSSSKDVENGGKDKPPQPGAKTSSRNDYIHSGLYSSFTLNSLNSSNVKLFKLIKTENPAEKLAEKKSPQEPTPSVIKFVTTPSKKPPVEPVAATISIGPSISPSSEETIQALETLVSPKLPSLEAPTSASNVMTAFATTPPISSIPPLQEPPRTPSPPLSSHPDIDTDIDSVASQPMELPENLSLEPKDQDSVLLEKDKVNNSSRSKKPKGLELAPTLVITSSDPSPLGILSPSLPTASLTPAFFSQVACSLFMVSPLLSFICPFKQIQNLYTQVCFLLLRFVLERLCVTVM
# Summary of the method: as §1
# [16] = biological target: T10, ETV2 (Homo sapiens, UniProt O00321 1-342); conditions: protein: recombinant; tags: N-terminal GST; dsDNA, one strand shown
# T10 sequence: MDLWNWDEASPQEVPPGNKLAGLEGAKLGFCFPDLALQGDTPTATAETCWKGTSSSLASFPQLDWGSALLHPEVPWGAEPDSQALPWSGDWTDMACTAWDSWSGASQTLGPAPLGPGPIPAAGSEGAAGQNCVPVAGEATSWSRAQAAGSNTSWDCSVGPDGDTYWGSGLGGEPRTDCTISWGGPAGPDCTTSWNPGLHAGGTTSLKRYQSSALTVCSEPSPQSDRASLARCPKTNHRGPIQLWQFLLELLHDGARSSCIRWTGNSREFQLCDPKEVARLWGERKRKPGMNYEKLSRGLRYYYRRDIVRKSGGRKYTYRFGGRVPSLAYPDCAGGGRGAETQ
# Summary of the method: as §1
# [17] = biological target: T11, ELF3 (Homo sapiens, UniProt P78545 1-371); conditions: protein: recombinant; tags: N-terminal GST; dsDNA, one strand shown
# T11 sequence: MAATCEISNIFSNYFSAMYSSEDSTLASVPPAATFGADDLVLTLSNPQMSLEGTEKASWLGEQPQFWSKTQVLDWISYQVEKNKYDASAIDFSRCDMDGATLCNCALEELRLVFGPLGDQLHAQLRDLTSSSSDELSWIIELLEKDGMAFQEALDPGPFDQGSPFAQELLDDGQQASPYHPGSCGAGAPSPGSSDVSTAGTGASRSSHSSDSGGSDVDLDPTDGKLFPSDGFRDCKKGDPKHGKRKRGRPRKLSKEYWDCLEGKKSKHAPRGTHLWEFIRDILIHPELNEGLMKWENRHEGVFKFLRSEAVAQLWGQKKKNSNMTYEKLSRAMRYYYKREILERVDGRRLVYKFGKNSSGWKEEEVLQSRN
# Summary of the method: as §1
# [18] = biological target: CRX (Homo sapiens, UniProt O43186 1-299); conditions: protein: recombinant; tags: N-terminal GST; dsDNA, one strand shown
# Chain of CRX (O43186 whole entry): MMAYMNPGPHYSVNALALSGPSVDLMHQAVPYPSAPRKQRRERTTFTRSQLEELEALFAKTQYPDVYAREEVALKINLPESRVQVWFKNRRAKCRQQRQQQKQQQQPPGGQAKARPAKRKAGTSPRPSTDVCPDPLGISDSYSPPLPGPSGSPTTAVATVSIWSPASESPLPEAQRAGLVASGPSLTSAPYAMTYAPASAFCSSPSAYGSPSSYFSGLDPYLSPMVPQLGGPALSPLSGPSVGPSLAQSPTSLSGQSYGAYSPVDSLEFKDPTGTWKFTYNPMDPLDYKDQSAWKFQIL
# Summary of the method: as §1
# [19] = biological target: ETV1 (Homo sapiens, UniProt P50549 1-477); conditions: protein: recombinant; tags: N-terminal GST; dsDNA, one strand shown
# Chain of ETV1 (P50549 whole entry): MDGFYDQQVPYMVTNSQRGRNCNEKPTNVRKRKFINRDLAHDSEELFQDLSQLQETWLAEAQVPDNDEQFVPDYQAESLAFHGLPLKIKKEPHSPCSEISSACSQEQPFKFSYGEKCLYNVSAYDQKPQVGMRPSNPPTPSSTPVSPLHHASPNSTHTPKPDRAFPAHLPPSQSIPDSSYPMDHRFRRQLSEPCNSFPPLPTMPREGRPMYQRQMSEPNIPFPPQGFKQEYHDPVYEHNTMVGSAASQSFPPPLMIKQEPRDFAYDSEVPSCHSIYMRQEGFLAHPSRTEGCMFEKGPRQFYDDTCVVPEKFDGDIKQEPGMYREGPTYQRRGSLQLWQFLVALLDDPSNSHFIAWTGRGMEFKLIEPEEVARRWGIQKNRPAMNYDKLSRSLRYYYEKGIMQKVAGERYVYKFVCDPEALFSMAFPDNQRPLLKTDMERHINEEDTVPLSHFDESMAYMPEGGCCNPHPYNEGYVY
# Summary of the method: as §1
sequence,measurement,setting,value
ATAGAT,binding signal,[1],"1.16 fold enrichment (6-mer frequency, TF over GST control)"
same,binding signal,[2],"1.14 fold enrichment (6-mer frequency, TF over GST control)"
same,binding signal,[3],"1.17 fold enrichment (6-mer frequency, TF over GST control)"
same,binding signal,[4],"1.11 fold enrichment (6-mer frequency, TF over GST control)"
same,binding signal,[5],"1.23 fold enrichment (6-mer frequency, TF over GST control)"
same,binding signal,[6],"1.17 fold enrichment (6-mer frequency, TF over GST control)"
same,binding signal,[7],"1.07 fold enrichment (6-mer frequency, TF over GST control)"
same,binding signal,[8],"1.16 fold enrichment (6-mer frequency, TF over GST control)"
same,binding signal,[9],"1.23 fold enrichment (6-mer frequency, TF over GST control)"
same,binding signal,[10],"1.15 fold enrichment (6-mer frequency, TF over GST control)"
same,binding signal,[11],"1.11 fold enrichment (6-mer frequency, TF over GST control)"
same,binding signal,[12],"1.42 fold enrichment (6-mer frequency, TF over GST control)"
same,binding signal,[13],"1.2 fold enrichment (6-mer frequency, TF over GST control)"
same,binding signal,[14],"1.17 fold enrichment (6-mer frequency, TF over GST control)"
same,binding signal,[15],"1.13 fold enrichment (6-mer frequency, TF over GST control)"
same,binding signal,[16],"1.19 fold enrichment (6-mer frequency, TF over GST control)"
same,binding signal,[17],"1.13 fold enrichment (6-mer frequency, TF over GST control)"
same,binding signal,[18],"1.49 fold enrichment (6-mer frequency, TF over GST control)"
same,binding signal,[19],"1.19 fold enrichment (6-mer frequency, TF over GST control)"
